Compounds with a hit are over-represented: about 3.2% of the library has one in this group of screens.
CendR NRP1 mod: NRP-1/CendR interaction modulation. AID 602438. O14786. inhibition, % at 25 µM. FAM-RPARPAR peptide binding to NRP-1, fluorescence polarization. hit rate 0.85% among 360,000;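 active = inhibition or corrected inhibition above about 18%, plus a signal ratio from 0.5 to 1.5, limit read from the data, passing the limit was not always enough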
MEKK2 mut-MEK5: signal of MEK5 binding to mutant human MEKK2 PB1 domain; bead flow cytometry, Alexa488-MEK5 binding to MEKK2 mutant; percent response, % at 10 µM; hit rate 0.35% among 290,000; in the data active = percent response above about 24%, passing the limit was not always enough
MEKK3 PB1 HTS: raises or lowers MEK5 binding to the human MEKK3 PB1 domain; Q99759; bead-based flow cytometry, Alexa488-MEK5 binding to MEKK3; actives lie on both sides; 0 = blocked by unlabeled MEK5, 100 = vehicle; binding response (% of control), % at 10 µM; hit rate 1.4% among 290,000;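 active = binding response more than 3 SD above or below the average of its plate-row segment, actives on both sides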;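 also: Alexa488 bead fluorescence after subtracting the streptavidin-only scavenger bead signal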
Target sequence (Q99759 whole entry, looked up, the tested form may be a part): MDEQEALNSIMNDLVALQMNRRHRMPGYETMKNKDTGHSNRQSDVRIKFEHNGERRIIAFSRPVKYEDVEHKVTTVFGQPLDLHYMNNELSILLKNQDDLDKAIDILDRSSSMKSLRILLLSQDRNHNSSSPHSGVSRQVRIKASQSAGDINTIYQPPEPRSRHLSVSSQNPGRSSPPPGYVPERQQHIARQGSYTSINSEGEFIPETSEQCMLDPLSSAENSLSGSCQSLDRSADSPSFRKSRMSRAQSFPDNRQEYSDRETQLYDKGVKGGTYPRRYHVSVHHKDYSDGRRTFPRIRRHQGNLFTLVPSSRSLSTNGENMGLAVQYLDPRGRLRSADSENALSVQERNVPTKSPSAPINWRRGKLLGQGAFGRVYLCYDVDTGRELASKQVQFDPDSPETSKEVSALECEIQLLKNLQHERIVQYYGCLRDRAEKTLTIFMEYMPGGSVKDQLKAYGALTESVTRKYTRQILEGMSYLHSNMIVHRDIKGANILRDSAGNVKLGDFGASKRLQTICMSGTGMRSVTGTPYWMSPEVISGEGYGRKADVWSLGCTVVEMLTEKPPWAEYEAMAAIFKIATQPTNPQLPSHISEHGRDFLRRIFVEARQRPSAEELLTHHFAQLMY
MEKK2wt PB1 HTS: raises or lowers MEK5 binding to wildtype human MEKK2 PB1 domain; Q9Y2U5; bead flow cytometry, Alexa488-MEK5 binding to MEKK2 WT; actives lie on both sides; binding response (% of control), % at 10 µM; hit rate 1.1% among 290,000; AID 1531; in the data active = binding response below about 67% or above about 130%
SKN-1 inh: blocks SKN-1 activity in C. elegans; hit rate 0.49% among 360,000; C. elegans VP596 Pgst-4::GFP/RFP ratio, acrylamide-induced, 24 h; inhibition, % at 21.8 µM;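 active = interference check ratio from 0.5 to 1.5 plus GFP to RFP signal ratio inhibition reaching or exceeding a fixed threshold, cut at about 30% in these data, passing the limit was not always enough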
Active calls of the source: *; . = not tested or not shown.

SMILES	CendR NRP1 mod	MEKK2 mut-MEK5	MEKK3 PB1 HTS	MEKK2wt PB1 HTS	SKN-1 inh
COc1ccc(-c2ccc(OC)c([C@H]3[C@H]4C=CC[C@@H](C)[C@@H]4C(=O)N3Cc3ccccc3)c2)cc1C	28.9*	2.0	93.0	89.0	9.2
COC(=O)c1cccc(NC(=O)CCNC(=O)c2ccco2)c1	0.4	-7.0	102.0	96.0	-28.3
O=C(c1ccc(S(=O)(=O)Nc2ccccc2Cl)cc1)N1CCOCC1	26.5*	.	.	.	11.4
COc1ccc2nc3cccc(OC)c3nc2c1	31.0*	-13.0	57.0	70.0	-0.7
O=c1[nH]nc(Cc2ccc([N+](=O)[O-])cc2)c2ccccc12	1.2	2.0	101.0	99.0	31.9*
CCc1sc(C(=O)N(CCOC)c2c(N)n(Cc3ccccc3)c(=O)[nH]c2=O)cc1C	-1.4	.	.	.	2.1
CC1CCc2c(sc(NC(=O)c3ccc(N4C(=O)CCC4=O)cc3)c2C(N)=O)C1 (stereo not drawn)	2.6	.	.	.	10.4
COc1cccc(S(=O)(=O)Nc2ccc3c(c2)C(=O)N(C)C[C@H](OC)[C@H](C)CN[C@@H](C)CO3)c1	-1.6	.	.	.	12.1
Cc1ccc(C(=O)OCCn2cc(C#N)c(=O)[nH]c2=O)cc1	26.6*	4.0	105.0	109.0	-8.6
CCCCN(C(=O)C1CCN(C(=O)c2ccccc2C)CC1)c1c(N)n(CC(C)C)c(=O)[nH]c1=O	-0.2	.	.	.	-11.8
Nc1ccn([C@@H]2O[C@H](C(=O)N[C@H]3c4ccccc4C[C@H]3O)[C@@H](O)[C@H]2O)c(=O)n1	-5.2	.	.	.	-0.7
COc1cccc2[nH]c(C(=O)NCc3ccccc3)cc12	5.5	2.0	104.0	103.0	20.8
Fc1cccc(Cc2c(-c3cccc(Cl)c3)nc3ccc(Cl)cn23)c1	-14.9	.	.	.	3.6
COc1ccc(C(CNC(=O)c2oc3cc(Br)ccc3c2C)N2CCCCC2)cc1 (stereo not drawn)	0.0	30.0*	107.0	141.0*	-27.1
CCc1ccc(-c2ccc3nnc(SCC(N)=O)n3n2)cc1	23.8*	3.0	97.0	98.0	2.5
C=CCCC(=O)N1C[C@H]2CCN(C)[C@H]2C[C@H]1c1ccc(Br)cc1	9.9	.	.	.	10.6
CCc1cc2cc(OC)ccc2nc1SCC(=O)NNC(=O)c1ccco1	4.4	-7.0	99.0	97.0	13.8
CN1/C(=C/C(=S)NC(=O)C2CCC2)C(C)(C)c2ccccc21	-25.2	-6.0	101.0	90.0	41.2*
Cc1ccc(S(=O)(=O)N2CCC(=O)N(C(COCc3cccc(C(F)(F)F)c3)C(C)C)CC2)cc1 (stereo not drawn)	22.8*	1.0	71.0	84.0	-6.9
NNc1nc(-c2ccccc2)nc(-c2ccccc2)c1Br	0.4	.	.	.	4.7
CC(=O)Nc1cc(-c2ccccc2CN(C)C)cn2c(-c3ccc(C(C)=O)cc3)cnc12	-4.4	.	.	.	23.8
CCOc1cc(N2CCOCC2)c(OCC)cc1NC(=O)c1cnccn1	5.5	.	.	.	7.0
O=C(CC1(O)C(=O)Nc2cc(Cl)cc(Cl)c21)c1ccccc1O (stereo not drawn)	43.3*	12.0	108.0	105.0	6.8
O=C(COc1ccc(Br)cc1CO)Nc1ccc(S(=O)(=O)N2CCCCC2)cc1	25.4*	.	.	.	-14.0
CCOC(=O)C(=CNc1ccc(C(F)(F)F)cc1)C(=O)OCC	2.6	5.0	104.0	105.0	-7.2
SMILES	CendR NRP1 mod	MEKK2 mut-MEK5	MEKK3 PB1 HTS	MEKK2wt PB1 HTS	SKN-1 inh
O=C(COc1ccc2c(c1)CCC2)N1CCN(c2cccc(C(F)(F)F)c2)CC1	-6.0	-3.0	98.0	100.0	-2.0
O=S(=O)(NCc1csc(-c2cccs2)n1)c1cccs1	34.8*	-17.0	88.0	88.0	-6.5
Cc1cccc2cc(C#N)c(SCc3nnc(-c4ccccc4[N+](=O)[O-])o3)nc12	31.5*	-1.0	104.0	99.0	-10.3
C(=C1c2ccccc2-c2ccccc21)c1ccccn1	-0.4	.	.	.	51.6*
Clc1ccc(Nc2ncnc3c2cnn3-c2ccccc2)cc1	-10.3	-4.0	100.0	102.0	37.5*
Cc1cccc(C)c1NC(=O)CNC(=O)C1CCCN(C(=O)c2ccc(Cl)cc2)C1 (stereo not drawn)	-6.2	.	.	.	-22.5
CC(Sc1nnc(C2CC2)n1C1CC1)C(=O)Nc1ccccc1C#N (stereo not drawn)	-6.2	.	.	.	-3.2
COc1cccc(C2CC(c3cccs3)=NN2S(C)(=O)=O)c1OC (stereo not drawn)	-14.9	-8.0	86.0	55.0	7.6
Cc1ccsc1C(=O)N1CCCC(CO)(Cc2ccccc2F)C1 (stereo not drawn)	20.9*	3.0	96.0	97.0	-13.8
O=C(NCc1ccccc1)C(c1ccccc1)n1c(C2CC2)nc2ccccc21 (stereo not drawn)	-12.0	.	.	.	6.1
CCOc1ccc(CCNC(=O)C2CCCN(S(=O)(=O)N3CCCCC3)C2)cc1OCC (stereo not drawn)	6.1	.	.	.	13.4
CC1(C)CCC23CC[C@]4(C)C(OC2=O)(C3C1)[C@H]1O[C@H]1C1[C@@]2(C)CC[C@@H](O)C(C)(C)C2CC[C@]14C (stereo partly drawn)	.	2.0	101.0	97.0	.
O=C(O)c1ccc(NC2=C(Cl)C(=O)c3ccccc3C2=O)cc1	29.0*	-1.0	101.0	98.0	9.1
CNc1ccc(C=C2C=Cc3ccccc32)cc1	-7.5	.	.	.	81.7*
CCC(=O)NCCCCNC(=O)CC	32.8*	0.0	99.0	94.0	-12.3
CN(C)c1ccc(C=C2C=Cc3ccccc32)cc1	-12.4	.	.	.	2.9
Cc1ccc(S(=O)(=O)N(C)C)cc1NC(=O)CN1C(=O)NC2(CCCCCC2)C1=O	12.9	1.0	102.0	102.0	13.6
O=C(Nc1cccnc1)c1cc(-c2ccc3c(c2)OCO3)on1	-26.3	8.0	106.0	108.0	38.9*
c1ccc(-c2nnc(OCc3cccnc3)c3ccccc23)cc1	-6.7	3.0	106.0	103.0	15.2
COc1cc(C2Nc3cccc4cccc(c34)N2)cc(OC)c1OC(C)=O	25.3*	.	.	.	12.5
O=C(OCn1nnc2ccccc2c1=O)c1ccc(Br)o1	35.0*	6.0	73.0	111.0	-1.6
COCCNC(=O)C1(C)CCCN(C(=O)c2cc(C)oc2C)C1 (stereo not drawn)	1.4	.	.	.	7.4
Oc1c(Cl)cc(Cl)cc1/C=C/c1ccc2cccc(O)c2n1	-92.6	-2.0	100.0	97.0	9.9

Source: PubChem
